Data published in PubChem BioAssay (EPA / NIEHS).
Activity calls are given as the source filed them. How the source made its calls: active means hit-call score of the fitted dose curve at least 0.9, where 1 is the maximum; inactive means score below 0.9.

Legend:
Details in all cases: mRNA level, 48 h; actives raise or lower the signal
[1] = read-out: Cytochrome P450 7A1 (Homo sapiens) (UniProt P22680); test: LTEA_HepaRG_CYP7A1: Life Technologies and Expression Analysis (LTEA) Assay for Cytochrome P450 7A1 (CYP7A1) using HepaRG (AID 2283496)
Summary of the method: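 Using 0.5% DMSO as vehicle and baseline, chemicals were tested in duplicate over an 8-point range from 100 uM on HepaRG cells for 48 h; qRT-PCR signals were normalised to ACTB, GAPDH and POLR2A.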

[2] = read-out: Glutathione S-Transferase (GSTA2), GSTA2 (gene 2939); test: LTEA_HepaRG_GSTA2: Life Technologies and Expression Analysis (LTEA) Assay for Glutathione S-Transferase (GSTA2) using HepaRG (AID 2283497)
Summary of the method: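 Oxidative-stress marker GSTA2 is quantified by TaqMan qRT-PCR in HepaRG cultures treated 48 h across an eight-point range to 100 uM. Expression is normalized to endogenous controls and compared with 0.5% DMSO vehicle.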

[3] = read-out: Glutamate-cysteine ligase catalytic (GCLC), GCLC (gene 2729); test: LTEA_HepaRG_GCLC: Life Technologies and Expression Analysis (LTEA) Assay for Glutamate-cysteine ligase catalytic (GCLC) using HepaRG (AID 2283498)
Summary of the method: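 Oxidative-stress marker GCLC is measured as mRNA change in human HepaRG liver cells after 48 h chemical treatment in 0.5% DMSO, eight concentrations from 100 uM. Activity is fitted bidirectionally against vehicle.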

[4] = read-out: Glutamate-cysteine ligase regulatory (GCLM), GCLM (gene 2730); test: LTEA_HepaRG_GCLM: Life Technologies and Expression Analysis (LTEA) Assay for Glutamate-cysteine ligase regulatory (GCLM) using HepaRG (AID 2283500)
Summary of the method: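 HepaRG, 48 h dosing, 100 uM top, half-log x8, 0.5% DMSO vehicle. Readout: GCLM mRNA by TaqMan qRT-PCR, housekeeping-normalized (ACTB/GAPDH/POLR2A). Curves fit bidirectionally vs DMSO baseline.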

[5] = read-out: Glutathione S-transferase M3 (GSTM3), GSTM3 (gene 2947); test: LTEA_HepaRG_GSTM3: Life Technologies and Expression Analysis (LTEA) Assay for Glutathione S-transferase M3 (GSTM3) using HepaRG (AID 2283501)
Summary of the method: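 HepaRG, plated 48 h, then serum-free induction medium; test chemical 48 h, duplicate; 100 uM top, half-log x8, 0.5% DMSO. Read-out: GSTM3 mRNA (TaqMan qRT-PCR, Fluidigm array). Bidirectional fit vs DMSO.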

[6] = read-out: Heat shock 70 kDa protein 1 (HSPA1A), gene 3303; test: LTEA_HepaRG_HSPA1A: Life Technologies and Expression Analysis (LTEA) Assay for Heat shock 70 kDa protein 1 (HSPA1A) using HepaRG (AID 2283502)
Summary of the method: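 HepaRG, 48 h exposure, 8-pt half-log CRC from 100 uM in 0.5% DMSO, duplicates. Readout: TaqMan qRT-PCR of HSPA1A mRNA, housekeeping-normalized (ACTB/GAPDH/POLR2A). Bidirectional fit vs 0.5% DMSO baseline.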

[7] = read-out: Hypoxia-inducible factor 1-alpha (Homo sapiens) (UniProt Q16665); test: LTEA_HepaRG_HIF1A: Life Technologies and Expression Analysis (LTEA) Assay for Hypoxia-inducible factor 1 (HIF1A) Trancription factor using HepaRG (AID 2283503)
Summary of the method: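 Gain- or loss-of-signal HIF1A mRNA changes are fitted against a DMSO baseline. HepaRG cultures receive eight concentrations, highest 100 uM, for 48 h in serum-free induction medium with 0.5% DMSO.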

[8] = read-out: 3-Hydroxy-3-Methylglutaryl-CoA Synthase 2 (HMGCS2), HMGCS2 (gene 3158); test: LTEA_HepaRG_HMGCS2: Life Technologies and Expression Analysis (LTEA) Assay for 3-Hydroxy-3-Methylglutaryl-CoA Synthase 2 (HMGCS2) using HepaRG (AID 2283504)
Summary of the method: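 HepaRG, plated 48 h then switched to serum-free induction media; cmpd 8-pt, max 100 uM, 1/2-log, 0.5% DMSO, n=2, 48 h. HMGCS2 mRNA by Fluidigm TaqMan qRT-PCR, ACTB/GAPDH/POLR2A norm; bidirectional fit vs DMSO.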

HGF (gene 3082) = test: LTEA_HepaRG_HGF: Life Technologies and Expression Analysis (LTEA) Assay for Hepatocyte Growth Facto (HGF) using HepaRG (AID 2283505)
Summary of the method: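 Read-out is HGF transcript level by qRT-PCR, normalized to three housekeeping genes, fitted bidirectionally against 0.5% DMSO vehicle. Human HepaRG cells received test chemicals for 48 h at up to 100 uM.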

[9] = read-out: growth arrest and DNA damage 45 (GADD45G), GADD45G (gene 10912); test: LTEA_HepaRG_GADD45G: Life Technologies and Expression Analysis (LTEA) Assay for growth arrest and DNA damage 45 (GADD45G) using HepaRG (AID 2283499)
Summary of the method: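 Gain or loss of GADD45G mRNA, quantified by TaqMan qRT-PCR against three housekeeping genes, is fitted in both directions relative to 0.5% DMSO. Human HepaRG cultures receive test chemical for 48 h at up to 100 uM.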

Chain of Hypoxia-inducible factor 1-alpha (Homo sapiens) (Q16665 whole entry, looked up): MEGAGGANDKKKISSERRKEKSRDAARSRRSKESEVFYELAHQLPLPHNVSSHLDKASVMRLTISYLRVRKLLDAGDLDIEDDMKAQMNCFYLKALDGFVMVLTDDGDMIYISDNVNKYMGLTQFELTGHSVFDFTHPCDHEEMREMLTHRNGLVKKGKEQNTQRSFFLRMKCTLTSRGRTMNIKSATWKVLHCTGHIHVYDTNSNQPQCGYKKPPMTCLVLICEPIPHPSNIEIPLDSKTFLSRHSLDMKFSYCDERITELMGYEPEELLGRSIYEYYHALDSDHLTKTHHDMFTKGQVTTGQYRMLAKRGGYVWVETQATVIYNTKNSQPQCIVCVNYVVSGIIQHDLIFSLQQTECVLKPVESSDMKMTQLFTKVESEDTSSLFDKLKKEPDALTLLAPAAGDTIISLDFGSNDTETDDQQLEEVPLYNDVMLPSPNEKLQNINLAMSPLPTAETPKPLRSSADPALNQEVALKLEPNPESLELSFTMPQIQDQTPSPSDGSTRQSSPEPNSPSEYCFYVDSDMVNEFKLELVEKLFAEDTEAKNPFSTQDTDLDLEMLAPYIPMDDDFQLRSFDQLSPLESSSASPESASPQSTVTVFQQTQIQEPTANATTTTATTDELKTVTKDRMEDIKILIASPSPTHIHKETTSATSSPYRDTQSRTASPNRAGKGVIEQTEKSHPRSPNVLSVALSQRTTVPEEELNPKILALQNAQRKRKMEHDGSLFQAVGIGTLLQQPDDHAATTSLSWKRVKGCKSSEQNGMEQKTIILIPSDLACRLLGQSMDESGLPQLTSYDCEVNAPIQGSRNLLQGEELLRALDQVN

CN=C=S
outcome [1]: inactive
outcome [2]: inactive
outcome [3]: inactive
outcome [4]: inactive
outcome [5]: inactive
outcome [6]: inactive
outcome [7]: inactive
outcome [8]: inactive
outcome (HGF (gene 3082)): inactive

Cc1cnc(C2=NC(C)(C(C)C)C(=O)N2)c(C(=O)O)c1 (stereo not drawn)
outcome [1]: inactive
outcome [2]: inactive
outcome [3]: inactive
outcome [9]: inactive
outcome [4]: inactive
outcome [5]: inactive
outcome [6]: inactive
outcome [8]: inactive
outcome (HGF (gene 3082)): inactive

COCc1cnc(C2=NC(C)(C(C)C)C(=O)N2)c(C(=O)O)c1 (stereo not drawn)
outcome [1]: inactive
outcome [2]: inactive
outcome [3]: inactive
outcome [4]: inactive
outcome [5]: inactive
outcome [6]: inactive
outcome [7]: inactive
outcome [8]: inactive
outcome (HGF (gene 3082)): inactive

C=CCOC(=O)C(C)(C)OC(=O)c1cc(-n2c(=O)cc(C(F)(F)F)n(C)c2=O)ccc1Cl
outcome [1]: inactive
outcome [2]: inactive
outcome [3]: inactive
outcome [9]: inactive
outcome [4]: inactive
outcome [5]: inactive
outcome [6]: inactive
outcome [7]: inactive
outcome [8]: inactive
outcome (HGF (gene 3082)): inactive

CCCCOCN(C(=O)CCl)c1c(CC)cccc1CC
outcome [1]: inactive
outcome [2]: inactive
outcome [3]: inactive
outcome [9]: inactive
outcome [4]: inactive
outcome [5]: inactive
outcome [6]: inactive
outcome [7]: inactive
outcome [8]: inactive
outcome (HGF (gene 3082)): inactive

Cc1c(COC(=O)[C@@H]2[C@H](/C=C(\Cl)C(F)(F)F)C2(C)C)cccc1-c1ccccc1
AC50 [1]: 14.8 µM (active)
outcome [2]: inactive
outcome [3]: inactive
outcome [9]: inactive
outcome [4]: inactive
outcome [5]: inactive
outcome [6]: inactive
outcome [7]: inactive
outcome [8]: inactive
outcome (HGF (gene 3082)): inactive

CNC(=O)Oc1cccc2ccccc12
outcome [1]: inactive
outcome [2]: inactive
outcome [3]: inactive
outcome [9]: inactive
outcome [4]: inactive
outcome [5]: inactive
outcome [6]: inactive
outcome [7]: inactive
outcome [8]: inactive
outcome (HGF (gene 3082)): inactive

CS(=O)(=O)c1ccc(C(=O)C2C(=O)CCCC2=O)c([N+](=O)[O-])c1
outcome [1]: inactive
outcome [2]: inactive
outcome [3]: inactive
outcome [9]: inactive
outcome [4]: inactive
outcome [5]: inactive
outcome [6]: inactive
outcome [8]: inactive
outcome (HGF (gene 3082)): inactive

CCC(C)n1c(=O)[nH]c(C)c(Br)c1=O (stereo not drawn)
AC50 [1]: 23.7 µM (active)
AC50 [2]: 50 µM (active)
outcome [3]: inactive
AC50 [9]: 30.4 µM (active)
outcome [4]: inactive
outcome [5]: inactive
outcome [6]: inactive
outcome [7]: inactive
AC50 [8]: 29.2 µM (active)
outcome (HGF (gene 3082)): inactive

CC(C)C1(C)N=C(c2ncccc2C(=O)O)NC1=O (stereo not drawn)
outcome [1]: inactive
outcome [2]: inactive
outcome [3]: inactive
outcome [9]: inactive
outcome [4]: inactive
outcome [5]: inactive
outcome [6]: inactive
outcome [7]: inactive
outcome [8]: inactive
outcome (HGF (gene 3082)): inactive

COC(=O)NC(=S)Nc1ccccc1NC(=S)NC(=O)OC
outcome [1]: inactive
outcome [2]: inactive
outcome [3]: inactive
outcome [9]: inactive
outcome [4]: inactive
outcome [5]: inactive
outcome [6]: inactive
outcome [8]: inactive
outcome (HGF (gene 3082)): inactive

CO/N=C(/C1=NOCCO1)c1ccccc1Oc1ncnc(Oc2ccccc2Cl)c1F
AC50 [1]: 24 µM (active)
AC50 [2]: 28.4 µM (active)
outcome [3]: inactive
AC50 [9]: 18.4 µM (active)
AC50 [4]: 19.5 µM (active)
outcome [5]: inactive
outcome [6]: inactive
outcome [7]: inactive
AC50 [8]: 21.9 µM (active)
outcome (HGF (gene 3082)): inactive

COC(=O)c1c(C(F)F)nc(C(F)(F)F)c(C2=NCCS2)c1CC(C)C
outcome [1]: inactive
outcome [2]: inactive
outcome [3]: inactive
outcome [9]: inactive
outcome [4]: inactive
outcome [5]: inactive
outcome [6]: inactive
outcome [7]: inactive
outcome [8]: inactive
outcome (HGF (gene 3082)): inactive

O=C(Nc1ccccc1-c1ccc(Cl)cc1)c1cccnc1Cl
AC50 [1]: 17 µM (active)
outcome [2]: inactive
outcome [3]: inactive
outcome [9]: inactive
outcome [4]: inactive
outcome [5]: inactive
outcome [6]: inactive
outcome [7]: inactive
AC50 [8]: 52.5 µM (active)
outcome (HGF (gene 3082)): inactive

CC1(C)CON(Cc2ccccc2Cl)C1=O
outcome [1]: inactive
outcome [2]: inactive
outcome [3]: inactive
outcome [9]: inactive
outcome [4]: inactive
outcome [5]: inactive
outcome [6]: inactive
outcome [8]: inactive
outcome (HGF (gene 3082)): inactive

COP(=S)(OC)Oc1ccc([N+](=O)[O-])c(C)c1
outcome [1]: inactive
outcome [2]: inactive
outcome [3]: inactive
outcome [9]: inactive
outcome [4]: inactive
outcome [5]: inactive
outcome [6]: inactive
outcome [7]: inactive
outcome [8]: inactive
outcome (HGF (gene 3082)): inactive

CC(C)Nc1nc(Cl)nc(NC(C)C)n1
AC50 [1]: 50 µM (active)
outcome [2]: inactive
outcome [3]: inactive
outcome [4]: inactive
outcome [5]: inactive
outcome [6]: inactive
outcome [7]: inactive
AC50 [8]: 23.6 µM (active)
outcome (HGF (gene 3082)): inactive
